Measured values from PubChem BioAssay (NCI).
Values joined by “and” are separate entries in the source; they are usually repeats but may differ in a detail not shown here. Identical values can stand only once. About 79,000 compounds went through this panel and 15% of them were active in at least one assay; those are over-represented in the sample as a whole. Values without a mark were called inactive. Active and inactive are the calls of the source. Cut-off read from the data, not from the text of the source: active = growth inhibition above about 70%; inactive = the rest.

Tests used:
[1] = NCI Yeast Anticancer Drug Screen. Data for the rad50 strain (AID 155);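 note: 0% = growth of vehicle-only cultures of the same strain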; settings: S. cerevisiae rad50 strain growth inhibition, active compounds read high; at 50.0 µM unless noted
Procedure, shortened: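 Readout: growth inhibition relative to vehicle-treated cultures. Compound exposure was carried out in a genetically defined yeast strain deficient in DNA damage repair.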

[2] = NCI Yeast Anticancer Drug Screen. Data for the mec2-1 strain (AID 157); settings: S. cerevisiae mec2-1 strain, active compounds read high; at 50.0 µM unless noted
Procedure, shortened: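 Yeast mec2-1 mutant treated with compound. Readout: growth inhibition vs vehicle controls.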

[3] = NCI Yeast Anticancer Drug Screen. Data for the sgs1 mgt1 strain (AID 161);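 note: 0% = growth of cultures given vehicle only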; settings: S. cerevisiae sgs1 mgt1 strain, active compounds read high; at 50.0 µM unless noted
Procedure, shortened: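 Genetically altered yeast, compound exposure, growth inhibition relative to vehicle.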

[4] = NCI Yeast Anticancer Drug Screen. Data for the cln2 rad14 strain (AID 165);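 note: 0% = growth equal to vehicle treated cultures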; settings: S. cerevisiae cln2 rad14 strain, active compounds read high; at 50.0 µM unless noted
Procedure, shortened: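 cln2 rad14 yeast strain; compound exposure; growth inhibition read vs vehicle controls.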

[5] = NCI Yeast Anticancer Drug Screen. Data for the bub3 strain (AID 167); settings: S. cerevisiae bub3 mutant strain, active compounds read high; at 50.0 µM unless noted
Procedure, shortened: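 Readout: yeast growth inhibition, expressed relative to vehicle-only wells. The test organism is a mutant strain from a panel with lesions in DNA repair or checkpoint genes.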

[6] = NCI Yeast Anticancer Drug Screen. Data for the mlh1 rad18 strain (AID 175); settings: S. cerevisiae mlh1 rad18 strain growth inhibition, active compounds read high; at 50.0 µM unless noted
Procedure, shortened: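 Yeast w/ defined DNA-repair lesions; compound exposure; growth vs vehicle controls → % inhibition.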

| Structure (SMILES) | growth inhibition [1] | growth inhibition [2] | growth inhibition [3] | growth inhibition [4] | growth inhibition [5] | growth inhibition [6] |
| --- | --- | --- | --- | --- | --- | --- |
| O=C(Nc1ccc2ccccc2c1)c1ccccc1Cl | 1.65% | -4.4% | 21.9% | -7.15% | 17.1% | 32.3% |
| C(#Cc1ccccc1)CC#Cc1ccccc1 | 5.4% | 10.2% | -11.7% | -0.3% | -11.2% | 3.05% |
| Cc1ccc(S(=O)(=O)c2c3[nH]c4ccccc4nc3n3c2nc2ccccc23)cc1 | -14.2% | -45.5% | -19.2% | -87.3% | -26.8% | -14.3% |
| O=C1CCC(=O)N1N1C(=O)CCC1=O | -9.65% | -24.2% | -10.4% | 7.05% | -23.2% | 3.35% |
| COc1ccc2c(c1)-c1c(ccc(OC)c1O)CC(c1ccccc1)[N+](C)(C)CC2 (stereo unspecified) | -5.8% | 10.7% | -5.55% | -12.4% | 2.25% | -2.5% |
| COc1cc(OC)c(C2SCC(=O)N2c2nnc(C(F)(F)F)s2)cc1OC (stereo unspecified) | 9.9% | 13.8% | 5.15% | 3.75% | 25.9% | 6.8% |
| CCCCCCCCCCCC(=O)NCc1ccc(OC(=O)CCCCCCCCCCC)c(OC)c1 | -7.55% | -9.8% | -6.3% | -34.1% | 4.1% | -8.85% |
| CCCOc1cc2c(cc1C(C)c1ccc(OC)c(C)c1)OCO2 (stereo unspecified) | -3.55% | 3.45% | -6% | -87.7% | 4.55% | 4.15% |
| Nc1nc(NCCO)c(NC=O)c(=O)[nH]1 | -11.6% | 6% | -2.6% | -34.4% | -13.8% | -1.35% |
| CCOC(=O)CC(=O)CC(=O)OCC | 36% | 2.6% | -6.95% | 6.1% | 23% | 7% |
| CC(=O)OC(C)COc1ccccc1 (stereo unspecified) | 23.1% and 5.6% | 1.55% and -10.3% | 2.05% and -4.55% | -31.2% and -6.8% | -17.1% and 8.8% | 15.6% and 15% |
| CCCc1ccc(C)c(CCC)c1O | -5.95% | -10.9% | -5.1% | -17.3% | -4.05% | 4% |
| CCCCC(C(=O)CCC(=O)Nc1ccc(Cl)c(Cl)c1)C(=O)C(C)C (stereo unspecified) | -7% | -18.8% | 19.1% | -0.3% | 8.4% | -2.4% |
| CCOC(=O)C1=C(C)NC(c2ccco2)=C(C#N)C1c1cccc([N+](=O)[O-])c1 (stereo unspecified) | 59.8% | 33.4% | 66% | 68.7% | 63.6% | 70.8% (active) |
| ClCc1ccc(OCc2ccccc2)cc1 | -2.85% | -1.45% | -11.2% | 9.3% | -29.1% | -6.25% |
| O=C(Nc1ccc(Cl)cc1)NC1OC(=O)C(Cl)=C1Cl (stereo unspecified) | 23.4% | 9.3% | 8.55% | -17.9% | 3.5% | 23.1% |
| O=C1C=C(Nc2ccccc2)c2ccccc2C1=O | -1.15% and 24.4% | 16.4% and -8.6% | 11.4% and 25.4% | -14.5% and 19.9% | 33.9% and 14.1% | 15.2% and 12.2% |
| CCOc1nc(=O)n(C2OC(CO)C(O)C2O)s1 (stereo unspecified) | 26.4% | -1.35% | -3.7% | -34.1% | -5.65% | 2.5% |
| CN1C(=O)N(C2CCCCC2)C(=O)C(C)(CN2CCCCC2)C1=O (stereo unspecified) | 12.7% | 14.1% | 12.2% | 17.6% | -5.25% | 12.2% |
| COc1cc2c(cc1OC)C(C(N)=O)NCC2 (stereo unspecified) | 10.2% | -35.8% | 25.6% | 12.2% | -7% | 17.6% |
| CC(=O)/C=C/N1CCOCC1 | 3.25% | -9.55% | -9.6% | -16.9% | 19.6% | -5.65% |

| Structure (SMILES) | growth inhibition [1] | growth inhibition [2] | growth inhibition [3] | growth inhibition [4] | growth inhibition [5] | growth inhibition [6] |
| --- | --- | --- | --- | --- | --- | --- |
| C=C[C@]1(C)C=C2CC[C@@H]3[C@](C)(CCC[C@@]3(C)C(=O)O)[C@H]2CC1 | 14.5% | 8.7% | 13.8% | -9.05% | -1.9% | 29.8% |
| O=C1N=CN=C2C=CC(Cl)=C(I)C12 (stereo unspecified) | 0.85% | 16.1% | 19.5% | 5.35% | 29.9% | 4.15% |
| CCC1=C(c2ccc(OC)cc2)CC[C@@]2(CCNC2=O)[C@@H]1C | 4.8% | -0.2% | -5.45% | 14.3% | 3.8% | 8.8% |
| CC(C)(C)CC(C)(C)c1ccc(O)c(CN2CCCCC2)c1 | 10.2% | 8.55% | 26.1% | -6.7% | 16.6% | 8.65% |
| CCc1ccccc1NC(=O)C(=O)CC(=O)c1sc(Nc2ccccc2Cl)nc1C | 6.25% | 6.15% | 26% | -16.6% | -2.65% | 15.1% |
| C=C1[C@@H](O)C[C@@H]2C[C@@]3(C)[C@H](C(C)(C)C[C@@H]3O)C12O (stereo partly specified) | -4.25% | -17.5% | -20.9% | 5% | -19% | -20.2% |
| CCOC(=O)CN1C(=O)/C(=C2\SC(=S)N(CC(=O)OCC)C2=O)SC1=S | 19.1% | 9.95% | 16.1% | 7.7% | -3.9% | 9.4% |
| COc1ccccc1C(O)C(C)C (stereo unspecified) | -17.6% | -11.3% | 3.9% | -15.8% | -5.25% | -24.1% |
| NC(=S)N/N=C1\CCCc2ccccc21 | 60.8% | 21.2% | 42.3% | 41.9% | 7.15% | 52.8% |
| COc1ccc(N=C=Nc2ccc(OC)cc2)cc1 | -1.45% | -15% | 4.15% | 9.6% | -10.2% | -13.6% |
| COc1ccccc1C(=O)Oc1ccc(OC(=O)c2ccccc2OC)c(C(C)=O)c1 | 16.6% | -1.85% | 0% | 3.25% | 20.2% | 35.4% |
| CSC(SC)c1cc(C)no1 | -11.3% | 12.2% | -7.45% | 34.6% | -10.2% | -9.15% |
| CC(=O)OCc1c(COC(C)=O)c(-c2ccc(Cl)cc2)n2c1CCC2 | 34% | 16.6% | 19.3% | -18.1% | 9.6% | 23.9% |
| CCCC(=O)NC(Nc1ccc(S(=O)(=O)Nc2cc(C)on2)cc1)(C(=O)OCC)C(F)(F)F (stereo unspecified) | 32.8% | -18.9% | 4.75% | 18.1% | -14.4% | -40.8% |
| O=COCCCOCCCOc1ccccc1 | 14.3% | -11.8% | -9.35% | -37.4% | -5.6% | 28.4% |
| CCCCN1C(=O)CC2[C@@H]3CCc4cc(OC(C)=O)ccc4C3CC[C@]2(C)C1=O (stereo partly specified) | 11.3% | 4.15% | 5.45% | 26.6% | -7.3% | -0.1% |
| CC(C)(C)OC(=O)N1CCC2(CC1)C(=O)NCN2c1ccccc1 | 23.4% | 11.9% | -3% | 31.2% | 0.7% | -38.9% |
| Cc1ccc(C)n1-c1ccccc1 | -12.6% | -37.5% | -7.75% | 9% | -8.2% | -19.4% |
| N#CC1(C(=O)c2ccccc2)C=Cc2ccccc2N1C(=O)c1ccccc1 (stereo unspecified) | -6.85% | 16.4% | -0.85% | 12.4% | 26.2% | -19.2% |
| O=C(O)c1c[nH]c2cc(OCc3ccc4ccccc4c3)ccc2c1=O | 20.2% | 2.55% | -11.3% | -2.05% | -3.05% | 6.55% |
